According to PubChem BioAssay (NCI):
Values joined by “and” are separate entries in the source; they are usually repeats but may differ in a detail not shown here. Equal values may be shown once. About 83,000 compounds went through this panel and 20% of them were active in at least one assay; those are over-represented in the sample as a whole.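 Values shown are percent growth following 48 h exposure of cells in 96-well plates to a single concentration of compound; below 10 was considered active.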

Columns and labels:
Assay in all cases: NCI-60 one-dose screen, 48 h (100 = growth as untreated, 0 = no growth, -100 = all killed)
Settings in all cases: 10 µM unless noted
SR leukemia = tested on: SR leukemia
RPMI-8226 leukemia = tested on: RPMI-8226 leukemia
OVCAR-8 ovarian = tested on: OVCAR-8 ovarian
OVCAR-5 ovarian = tested on: OVCAR-5 ovarian
OVCAR-4 ovarian = tested on: OVCAR-4 ovarian
SK-OV-3 ovarian = tested on: SK-OV-3 ovarian
IGROV1 ovarian = tested on: IGROV1 ovarian
OVCAR-3 ovarian = tested on: OVCAR-3 ovarian
HS 578T breast = tested on: HS 578T breast
NCI/ADR-RES ovarian = tested on: NCI/ADR-RES ovarian
T-47D breast = tested on: T-47D breast
BT-549 breast = tested on: BT-549 breast
MDA-MB-435 melanoma = tested on: MDA-MB-435 melanoma
SW-620 colon = tested on: SW-620 colon
MCF7 breast = tested on: MCF7 breast
HCT-116 colon = tested on: HCT-116 colon
KM12 colon = tested on: KM12 colon
HCC-2998 colon = tested on: HCC-2998 colon

Measured: growth

Nc1nc2ncc(CNc3ccc(C(=O)N[C@@H](CCc4nn[nH]n4)C(=O)O)cc3)nc2c(=O)[nH]1
inactive: SR leukemia 95.6% | RPMI-8226 leukemia 106% and 95.5% | OVCAR-8 ovarian 106% and 90.2% | OVCAR-5 ovarian 88.3% and 103% | OVCAR-4 ovarian 100% and 116% | SK-OV-3 ovarian 103% and 104% | IGROV1 ovarian 99.6% and 106% | OVCAR-3 ovarian 98.6% and 113% | HS 578T breast 110% and 95.3% | NCI/ADR-RES ovarian 103% and 101% | T-47D breast 103% and 95.9% | BT-549 breast 88.7% and 107% | MDA-MB-435 melanoma 101% and 110% | SW-620 colon 98.5% and 104% | MCF7 breast 94.2% and 93.7% | HCT-116 colon 94.1% and 98.9% | KM12 colon 94.5% and 103%

COC(=O)[C@H]1CCCN1C(=O)C1CCCN1C(=O)[C@@H](Cc1ccccc1)NC(=S)Nc1cc(C(F)(F)F)cc(C(F)(F)F)c1 (some centres undefined)
inactive: SR leukemia 95.2% and 67.5% | RPMI-8226 leukemia 109% and 66.2% | OVCAR-8 ovarian 100% and 87% | OVCAR-5 ovarian 98.9% and 90.4% | OVCAR-4 ovarian 104% and 80.7% | SK-OV-3 ovarian 128% and 109% | IGROV1 ovarian 123% and 69.8% | OVCAR-3 ovarian 111% and 77.1% | HS 578T breast 105% and 98.2% | NCI/ADR-RES ovarian 109% and 93.9% | T-47D breast 105% and 69.1% | BT-549 breast 112% and 96.8% | MDA-MB-435 melanoma 100% and 89.7% | SW-620 colon 104% and 89% | MCF7 breast 99.2% and 86.3% | HCC-2998 colon 108% and 112% | KM12 colon 111% and 96.5%

COc1cc2nc(N3CCC[C@@H](NC(=O)C4COc5ccccc5O4)C3)nc(N)c2cc1OC (some centres undefined)
inactive: SR leukemia 88.3% and 91.2% | RPMI-8226 leukemia 95.2% and 91.4% | OVCAR-8 ovarian 100% and 94.3% | OVCAR-5 ovarian 102% and 97.1% | OVCAR-4 ovarian 101% and 95.4% | SK-OV-3 ovarian 105% and 106% | IGROV1 ovarian 105% and 108% | OVCAR-3 ovarian 105% and 106% | HS 578T breast 110% and 109% | NCI/ADR-RES ovarian 109% and 106% | T-47D breast 92.2% and 90.3% | BT-549 breast 107% and 113% | MDA-MB-435 melanoma 96.9% and 99.5% | SW-620 colon 100% and 107% | MCF7 breast 100% and 98.9% | KM12 colon 104% and 103%

CN(C)CCCN1c2ccccc2Sc2ccc(Cl)cc21
inactive: SR leukemia 67.9% and 105% and 62.2% | RPMI-8226 leukemia 71% and 97.9% and 103% | OVCAR-8 ovarian 85.6% and 93% and 94.2% | OVCAR-5 ovarian 90.8% and 113% and 95.6% | OVCAR-4 ovarian 83.3% and 113% and 85.9% | SK-OV-3 ovarian 24.1% and 76.5% | IGROV1 ovarian 69.7% and 63.4% | OVCAR-3 ovarian 84.2% and 112% and 83.4% | HS 578T breast 90.3% and 90.2% and 89.1% | NCI/ADR-RES ovarian 85% and 109% and 89.5% | T-47D breast 77% and 105% and 87.2% | BT-549 breast 84.6% and 114% and 96.2% | SW-620 colon 86.3% and 102% and 83.8% | MCF7 breast 37.8% and 101% and 66.6% | HCT-116 colon 28.1% and 110% and 59.2% | HCC-2998 colon 58.9% and 107% and 91.1% | KM12 colon 87.7% and 114% and 100%

CC(=O)NC(Cc1ccccc1)C(=O)Oc1ccc2ccccc2c1 (centres undefined)
inactive: SR leukemia 113% | RPMI-8226 leukemia 90.2% | OVCAR-8 ovarian 103% and 105% | OVCAR-5 ovarian 108% and 93% | OVCAR-4 ovarian 101% and 97.6% | SK-OV-3 ovarian 91.5% | IGROV1 ovarian 135% and 111% | OVCAR-3 ovarian 122% and 100% | HS 578T breast 98.8% and 107% | NCI/ADR-RES ovarian 98.4% and 105% | T-47D breast 99.3% and 108% | BT-549 breast 110% | SW-620 colon 107% and 96.7% | MCF7 breast 113% and 97.8% | HCT-116 colon 113% and 114% | HCC-2998 colon 105% and 97% | KM12 colon 103% and 94.8%
